From PubChem BioAssay
SKKanGAS inh = S. pyogenes SKKanGAS growth inhibitors in kanamycin, primary screen, streptokinase expression inhibitor project, SKKanGAS strain, BacTiter-Glo luminescence | AID 1662, 2009 | inhibition, % at 7.5 µM | 6 h | 1.3% of 300,000 active;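 active means mean replicate score, as percent of positive control median, at least 50; inconclusive means mean below 50 but one replicate at or above 50; inactive means mean and every replicate below 50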;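 further: strain carries kanamycin resistance gene driven by streptokinase promoter and grows in 40 µg/ml kanamycin; loss of luminescence reflects streptokinase promoter inhibition or plain growth inhibition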
KLF5 inh = KLF5 expression inhibitors, primary screen, DLD-1 cells, luminescence; DLD-1 KLF5 promoter-luciferase reporter; inhibition, % at 5 µM; 0.23% of 290,000 active;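 active means inhibition above a per-plate limit of that plate's mean compound inhibition plus 3 SD, cut at about 60% in these data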;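 further: higher means less KLF5 promoter-driven luciferase light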
IEC-6 tox = cytotoxicity in IEC-6 intestinal epithelial cells, primary screen, cytotoxicity control for KLF5 inhibitor project, cell-based, luminescence | IEC-6 cytotoxicity, luminescence viability | inhibition, % at 5 µM | 0.78% of 290,000 active
CSC inhib = cancer stem cell viability inhibitors, primary screen, luminescence; inhibition, % at 7.5 µM; cancer stem cell-like cells viability; 1.1% of 300,000 active; in the data active means inhibition above about 75%; inconclusive means no clear call, values can overlap the other calls; tested in HMLE shEcad cells
aSyn UTR inh = MLPCN primary screen, SNCA 5' untranslated region; inhibition, % (tested at 7.5 µM); AID 1813, 2009; alpha-synuclein 5'UTR reporter, inhibitor activity; 0.82% of 300,000 active; in the data active means inhibition above about 60%; inconclusive means no clear call, values can overlap the other calls;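 further: H4 neuroglioblastoma cells stably carrying SNCA 5'UTR luciferase fusion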
IEC-6 cytotox cf = cytotoxic compounds in IEC-6 epithelial cells, confirmation, cytotoxicity control, cell-based, luminescence. IEC-6 rat intestinal epithelial viability. inhibition, % at 5 µM. 63% of 1,900 active. shares compounds with IEC-6 tox. AID 1907, 2009
Each line names hits and unclear results; the compound was inactive in the other large screens (follow-up assays come after a bar, where shown). A selection: hits, their analogues and other compounds. The true share with any hit is near 3%. Unless noted, no stated cut-off is given here; in the data, active means inhibition above about 22%; inactive means the rest.

COc1ccccc1C(=O)N/C(=C\c1cn(C)c2ccccc12)C(=O)NCCCN1CCOCC1	none
COc1ccc2c(c1OC)C(=O)OC2Nc1nc(-c2cccc([N+](=O)[O-])c2)cs1 (stereo not given)	none
CS(=O)(=O)N1CCN(c2ccc(NC(=O)c3ccc([N+](=O)[O-])o3)cc2)CC1	IEC-6 tox 25, aSyn UTR inh 72 (no result: CSC inhib) | IEC-6 cytotox cf 56
COc1ccc(Nc2nc(-c3sc(C)nc3C)cs2)cc1	IEC-6 tox 76 | IEC-6 cytotox cf 56
Cc1ccc(CNc2nc(C)c(C(=O)N(C)C)s2)cc1	none
Cc1ccc(C2(c3noc(CN(C)CC4CCCCO4)n3)CCCC2)cc1 (stereo not given)	none
O=C(CN1C(=O)NC2(CCCC2)C1=O)Nc1ccc(Cl)cc1F	none
O=c1[nH]c(/C=C/c2ccccc2F)nc2ccccc12	IEC-6 tox 79 | IEC-6 cytotox cf 63
COc1ccc(-c2nc3ncccn3c2Nc2ccccc2)cc1	none
Cc1ccc2c3c(cccc13)-c1ccccc1C2=O	none
CCc1ccc(-c2cc(C(=O)N/N=C/c3c[nH]c4ccccc34)[nH]n2)cc1	SKKanGAS inh inconclusive, CSC inhib inconclusive
CCOCCCNC(=O)c1cc(-c2cccnc2)nc2ccc(S(=O)(=O)N3CCC(C)CC3)cc12	IEC-6 tox 24 | IEC-6 cytotox cf inactive
CCC(=O)N1CCN(c2ccc(NC(=O)c3ccc([N+](=O)[O-])o3)cc2)CC1	IEC-6 tox 97, aSyn UTR inh inconclusive (no result: CSC inhib) | IEC-6 cytotox cf 51
CN(C)c1cccc(/C=C(\C#N)c2ccccc2)c1	IEC-6 tox 77 | IEC-6 cytotox cf 56
CC(C)OC(=O)c1cc2c(ccn2C)n1CC(=O)N1CCC(Cc2ccccc2)CC1	IEC-6 tox 40 | IEC-6 cytotox cf inactive
CCOc1cc(CNc2ccc3c(c2)OCCO3)cc(Br)c1OC	IEC-6 tox 82, CSC inhib 78, aSyn UTR inh 95 | IEC-6 cytotox cf 61
COc1cccc(CN2C(=O)C3(C(C#N)=C(N)OC4=C3C(=O)CCC4)c3ccccc32)c1 (stereo not given)	IEC-6 tox 59, aSyn UTR inh 63 | IEC-6 cytotox cf 54
COc1cc(OC)cc(-c2oc3cccnc3c2C#CCCO)c1	IEC-6 tox 25 | IEC-6 cytotox cf inactive
O=S(=O)(N(Cc1ccccc1)[C@@H](CO)Cc1ccccc1)N(Cc1ccccc1)[C@@H](CO)Cc1ccccc1	none (no result: SKKanGAS inh, KLF5 inh, IEC-6 tox, aSyn UTR inh)
Cc1ccccc1C(=O)/C(C#N)=N/Nc1c(C)n(C)n(-c2ccccc2)c1=O	SKKanGAS inh 66, IEC-6 tox 38, aSyn UTR inh 79 | IEC-6 cytotox cf 36
CCN1CC=C2C(C1)C(c1ccc(Cl)s1)C(C#N)=C(N)C2(C#N)C#N (stereo not given)	none
CC[n+]1c(C=C2C=C(C)OC(C)=C2)sc2ccccc21	IEC-6 tox 25 (no result: CSC inhib) | IEC-6 cytotox cf 27
Cc1ccsc1/C=C/c1ccc2ccccc2n1	none
CCN1/C(=C/c2ccc3cc(C)ccc3[n+]2CC)Sc2ccccc21	IEC-6 tox 50, CSC inhib 102, aSyn UTR inh 100 (no result: SKKanGAS inh) | IEC-6 cytotox cf 70
Cc1ccc(S(=O)(=O)N2CCOCC2)cc1NC(=O)COc1ccccc1Cc1ccccc1	none (no result: SKKanGAS inh, KLF5 inh, IEC-6 tox, aSyn UTR inh)
CCN(C(=O)CN1CCOCC1)C1(C)C(=O)c2ccccc2C1=O	none
Cc1nc2c3cc(Cl)ccc3n(CCN3CCCCC3)c2s1	IEC-6 tox 41 | IEC-6 cytotox cf inactive
Cc1ccc(S(=O)(=O)N2CCN(C(=O)Cc3c(F)cccc3Cl)CC2)cc1	none (no result: KLF5 inh, IEC-6 tox)
CN1CCc2cc3c(c4c2[C@H]1[C@H](O)c1ccccc1-4)OCO3	IEC-6 tox 44 | IEC-6 cytotox cf inactive
COc1cc2c(cc1OC)C(C)N(C(=O)c1cc(Cl)nc(Cl)c1)CC2 (stereo not given)	IEC-6 tox 39 | IEC-6 cytotox cf inactive
Cc1ccc(C23CC4CC(CC(C(=O)NC(C)C(N)=O)(C4)C2)C3)cc1 (stereo not given)	none
Cc1ccc(NS(=O)(=O)c2ccc(-c3cnc(C4CC4)o3)cc2)cc1	IEC-6 tox 56 | IEC-6 cytotox cf 32
CCn1c(=S)sc2c(=O)n(CC(=O)Nc3ccccc3C(F)(F)F)c(C)nc21	none
CCOc1ccccc1CNS(=O)(=O)c1ccc(-c2cnc(C3CC3)o2)cc1	IEC-6 tox 75, aSyn UTR inh 74 (no result: CSC inhib) | IEC-6 cytotox cf 55
O=C1c2ccccc2C(=O)c2c(NCCCN(CCO)CCO)cccc21	none (no result: CSC inhib)
